The text below walks through data of PubChem BioAssay (NCI).

Structures are written as SMILES. About 83,000 compounds went through this panel and 20% of them were active in at least one assay; those are over-represented in the sample as a whole.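 48-hour exposure, single concentration, 96-well plates; percent growth endpoint where 0 means no net growth. Active: below 10.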 A number with no mark means an inactive call. Activity calls are given as the source filed them.

This test has as its system MDA-MB-468 breast. Description: NCI-60 one-dose screen, 48 h (100 = growth as untreated, 0 = no growth, -100 = all killed). The following applies: 10 µM unless noted.
Regarding `COc1cc(C(=O)/C=C/c2c(C)n([O-])c3ccc(C)cc3[n+]2=O)cc(OC)c1OC`, the growth is 30.3%. Turning to `O=C(CC1Sc2ccccc2NC1=O)NNc1ccc(F)cc1` (stereo not given), the growth was 92.7%. Turning to `Clc1cccc(CNc2c3ccccc3nc3ccccc23)c1`, the growth is -18.4% (active).

With `F`, the growth is 40.9% [6.87 mM].

Take `COc1cc(/C=C/C(=O)c2cc(OC)c(OC)c(OC)c2)ccc1OCc1ccccc1`: the growth is 21.5%.

As for `N#CC(C#N)=Cc1c(-c2ccccc2)[nH]c2ccccc12`, the growth is 32%. Then `c1ccc2cc(C[n+]3ccn(CCCCCCCn4cc[n+](Cc5ccc6ccccc6c5)c4)c3)ccc2c1`, with -2.76% (active). For `C1CN(CC2CCC(CN3CCOCC3)O2)CCO1` (stereo not given) the value was 102%; for `COc1ccc2sc(N(Cc3cccnc3)C(=O)c3ccc(C#N)cc3)nc2c1`, 73%. For `COc1ccc(CCNC(=S)NN)cc1OC` the value was 128%; for `COc1ccc(Cn2cc3c(c2-c2ccccc2)CCCc2cnoc2-3)cc1[N+](=O)[O-]`, 40.4%; for `Oc1c(CN2CCC(N3CCCCC3)CC2)cc(Cc2cc(CN3CCC(N4CCCCC4)CC3)c(O)c3ncccc23)c2cccnc12`, -39.2% (active). Consider `O=[N+]([O-])c1ccccc1NCSc1ccc(Cl)cc1`, for which the growth is 92.1%. In the case of `COc1ccc(C2CC(c3ccc(N(C)C)cc3)=NN2c2ccc(S(N)(=O)=O)cc2)cc1` (stereo not given), the growth was 57.6%. Consider `Clc1ccc(C2CC(c3cccc(Nc4ccncc4)c3)=NN2c2cc(Cl)cc(Cl)c2)cc1` (stereo not given), for which the growth was 84.9%. Then `COc1ccc(/C(C)=C(\c2ccc(OCCN3CCCCCC3)cc2)c2ccc(OC(=O)c3ccccc3)cc2)cc1`, with 61.3%; and `CCOC(=O)c1cocc1C(=O)O`, with 103%; and `O=C(O)c1cc2ccccc2cc1Nc1ccccc1`, with 102%. For `O=C(c1ccccc1)c1ccc(Cl)c([N+](=O)[O-])c1`, the growth was 77.7%. Then `CCOC(=O)c1c(NC(=S)Nc2ccc([N+](=O)[O-])cc2)sc2c1CCCCC2`, with 71.2%. For `O=C(/C=C/c1cn(-c2ccccc2)nc1-c1ccccc1)CCC(=O)NO` the value was 101%. For `N#Cc1c(-c2ccccn2)[nH]c(=S)[nH]c1=O` the value was 110%; for `COc1ccc(/C=C2\CCc3ccccc3C2=O)cc1`, 76.7%; for `CCN(CC)CCOc1cccc2c1C(=O)c1cccc(OCCN(CC)CC)c1C2=O`, 8.32% (active). On to `NC(=Nc1ccccc1)SCCCSC(N)=Nc1ccccc1`, for which the growth is 85.8%. Then `CCCCCCCCCCCCCCCCCC1=NC(C)(CO)CO1` (stereo not given), with 82%. For the compound `Clc1ccc2c(c1)N(c1ncnc3ccc(-c4cnc5[nH]ccc5c4)cc13)CC2`, the growth was -4.95% (active). For `Cn1cc(-c2csc(-c3cn(CCN)c4ccc(F)cc34)n2)c2cccnc21` the value was 20.2%; for `CCN1C(=O)N(CC)C2C1NN=c1s/c(=C\c3ccccn3)c(=O)n12` (stereo not given), -26.9% (active). As to `CC(=O)c1ccc(NC(=O)Nc2ccc(S(=O)(=O)Nc3ccc(Cl)nn3)cc2)cc1`, the growth was 107%.

`CCOC(=O)c1c(NCC(=O)Nc2cccc([N+](=O)[O-])c2)sc2c1CCCC2`: the growth is -77.2% (active). Regarding `COc1nc2ccc(C)cc2cc1-c1nc2c(cnn2-c2ccc(Br)cc2)c(=O)[nH]1`, the growth is 29.5%. Consider `O=C(Nc1cccc(C2=NCCN2)c1)c1ccc(OCCCOc2ccc(C(=O)Nc3cccc(C4=NCCN4)c3)cc2)cc1`, for which the growth is -24.4% (active).

`COC1/C=C/OC2(C)Oc3c(C)c(O)c4c(O)c(c(C=NOC(c5ccccc5)c5ccccc5)c(O)c4c3C2=O)NC(=O)/C(C)=C/C=C/C(C)C(O)C(C)C(O)C(C)C(OC(C)=O)C1C` (stereo not given): the growth is 3.6% (active). Then `O=[N+]([O-])c1ccc(N2CCN=N2)cc1`, with 93.9%.

Take `O=C(OCCBr)c1ccc(Cl)c([N+](=O)[O-])c1`: the growth is -79.8% (active). For `CCNCCCn1c2c(c3ccc(F)cc3c1=O)C(=O)c1cc(OC)cnc1-2`, the growth is -75.7% (active).

Take `COc1ccc(Cn2cc(COc3cc(/C=C/C(=O)c4cc(OC)c(OC)c(OC)c4)ccc3OC)nn2)cc1`: the growth was 49%. With `COC1C(OC(N)=O)C(O)C(Oc2ccc3c(O)c(NC(=O)c4ccc(O)c(CC=C(C)C)c4)c(=O)oc3c2C)OC1(C)C` (stereo not given), the growth was 89%. For `N#Cc1c(-c2ccc(Cl)cc2)n(O)c2ccccc12` the value was -3.01% (active).
